Laboratory results taken from PubChem BioAssay (NCATS).
Records with an inconclusive call do not appear. Activity calls are given as the source filed them. The call rests on the fitted dose curve; in most records, active means well fitted cell-killing curve with a large enough effect; inconclusive means small, poorly fitted or top-dose-only effect, or effect the other way; inactive means flat fitted curve, though single readings scatter.

Columns and labels:
Assay in all cases: Primary qHTS to identify gynecologic anti-cancer compounds using libraries of approved drugs and bioactive compounds (AID 1345084); further: nearly all actives have a fitted effect of over 55% in size
CAOV3 = details: Gynecologic cancer cell panel viability, ATPlite luminescence, 48 h; series mostly up to 57.5 µM
In short: (§1)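 Cell viability after 48 h drug treatment, ATPlite luminescence readout; five doses.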

Es-2 = details: Gynecologic cancer cell panel viability, ATPlite luminescence, 48 h; series mostly up to 57.5 µM
In short: as §1

HeLa = details: Gynecologic cancer cell panel viability, ATPlite luminescence, 48 h; series mostly up to 57.5 µM
In short: as §1

JEG-3 = details: Gynecologic cancer cell panel viability, ATPlite luminescence, 48 h; series mostly up to 57.5 µM
In short: as §1

PA-1 = details: Gynecologic cancer cell panel viability, ATPlite luminescence, 48 h; series mostly up to 57.5 µM
In short: as §1

SKOV3 = details: Gynecologic cancer cell panel viability, ATPlite luminescence, 48 h; series mostly up to 57.5 µM
In short: as §1

Tov-21-G = details: Gynecologic cancer cell panel viability, ATPlite luminescence, 48 h; series mostly up to 57.5 µM
In short: as §1

Tov112D = details: Gynecologic cancer cell panel viability, ATPlite luminescence, 48 h; series mostly up to 57.5 µM
In short: as §1

Hek293T = details: Gynecologic cancer cell panel viability, ATPlite luminescence, 48 h, control line for the selectivity index; series mostly up to 57.5 µM
In short: as §1

OV90 = details: Gynecologic cancer cell panel viability, ATPlite luminescence, 48 h; series mostly up to 57.5 µM
In short: as §1

CASKI = details: Gynecologic cancer cell panel viability, ATPlite luminescence, 48 h; series mostly up to 57.5 µM
In short: as §1
On the % scale 0 is the no-effect control and ±100 the full control effect; potency means the concentration at half of the fitted maximal effect.

Cn1nc(-c2ccc(C(F)(F)F)cc2)nc2c(=O)n(C)c(=O)nc1-2
active: Potency (CAOV3) 10 µM | Potency (Es-2) 15.8 µM | Potency (HeLa) 20 µM | Potency (JEG-3) 10 µM | Potency (PA-1) 5.01 µM | Potency (SKOV3) 17.8 µM | Potency (Tov-21-G) 12.6 µM | Potency (Tov112D) 7.94 µM

CS/C=C/C(=O)O[C@@H]1CCC2=CC(=O)C(=C(C)C)C[C@]2(C)[C@H]1C
inactive: Potency (CAOV3) | Potency (Es-2) | Potency (HeLa) | Potency (Hek293T) | Potency (JEG-3) | Potency (OV90) | Potency (PA-1) | Potency (Tov-21-G) | Potency (Tov112D)

COC1C(O)C(OC2CCC3(C)C(CCC45CCC6C7(COC(=O)C7)OC4(O)C6(C)CCC35)C2)OC(C)C1OC1OC(CO)C(OC2OC(CO)C(O)C(O)C2O)C(O)C1O (stereo not drawn)
inactive: activity change, negative = cytotoxicity (CAOV3) 5.13% [at 11.6 µM] | activity change, negative = cytotoxicity (CASKI) 22.8% [at 11.6 µM] | activity change, negative = cytotoxicity (HeLa) -19.8% [at 11.6 µM] | activity change, negative = cytotoxicity (OV90) -0.158% [at 11.6 µM] | activity change, negative = cytotoxicity (SKOV3) -3.24% [at 11.6 µM]

C=C1CC[C@@H]2[C@](C)(CO)[C@H](O)CC[C@@]2(C)[C@@H]1C/C=C1/C(=O)OCC1O (stereo partly drawn)
inactive: Potency (CAOV3) | Potency (HeLa) | Potency (JEG-3) | Potency (OV90) | Potency (SKOV3)

CC(=O)C1=CCC2C3CC=C4CC(O)CC(O)C4(C)C3C(O)CC12C (stereo not drawn)
inactive: Potency (CAOV3) | Potency (HeLa) | Potency (Hek293T) | Potency (JEG-3) | Potency (OV90) | Potency (PA-1)

COc1cc(Br)c(S(=O)(=O)Nc2ccc(Cl)c(O[C@@H]3CCN(C)C3)c2)cc1OC
inactive: Potency (CAOV3) | Potency (Es-2) | Potency (HeLa) | Potency (JEG-3) | Potency (Tov112D)
